The source of these data is PubChem BioAssay (Tox21).

Assay [1] can be described thus: qHTS assay to identify small molecule antagonists of the sonic hedgehog signaling (Shh) pathway (AID 1259369). Note: nearly all actives have a fitted effect of over 45% in size. The gist of the method:
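NIH/3T3-derived Gli1-Luc reporter cells plated 4 h, dosed with compound, then stimulated with conditioned medium for 24 h at 37 C. Firefly luciferase luminescence read after 30 min with detection reagent at room temperature.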
Background: In qHTS, concentration-response curves come from the screen itself.

Assay [2] is described as follows: qHTS assay to identify small molecule agonists of the androgen receptor (AR) signaling pathway in the presence of an antagonist - cell viability counter screen (AID 1259379; active = well fitted curve in the direction sought with a large enough effect in the repeat runs; an effect the other way counts as inactive or inconclusive;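 note: MDA-kb2 human breast cancer cells carrying an MMTV luciferase reporter; series mostly up to about 92 µM; nearly all actives have a fitted effect of over 25% in size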). An outline of the steps:
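MDA-kb2 cells (MMTV-luciferase, AR/GR), 3,000/well, 5 h attachment, then 3.0 µM nilutamide (final) and compounds at 15 concentrations. Viability by CellTiter-Fluor fluorescence after 16 h at 37 °C, 0% CO2, in the reporter wells.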

Assay [3] can be described thus: qHTS assay to identify small molecule agonists of the estrogen receptor beta (ER-beta) signaling pathway - cell viability counter screen (AID 1259380; active = well fitted curve in the direction sought with a large enough effect in the repeat runs; an effect the other way counts as inactive or inconclusive; note: nearly all actives have a fitted effect of over 30% in size; note: potency is the fitted concentration of half-maximal effect). The gist of the method:
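ER-beta-UAS-bla HEK293T cells in medium with 2% charcoal-stripped FBS, pre-incubated 6 hr, then treated 16 hr at 37C. Cytotoxicity read in the same wells by CellTiter-Glo luminescence after 30 min at room temperature.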

The target of assay [4] is Androgen receptor (Homo sapiens) (UniProt P10275). Kind of assay: qHTS assay to identify small molecule agonists of the androgen receptor (AR) signaling pathway in the presence of an antagonist (AID 1259381). Note: nearly all actives have a fitted effect of over 15% in size. An outline of the steps: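 MDA-kb2 cells carrying MMTV-luciferase (AR/GR responsive), 3,000 cells/well, co-treated with 3.0 uM nilutamide final. Compounds at 15 concentrations, 16 hr at 37C without CO2. Luciferase luminescence read after 30 min with ONE-Glo.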

The nature of assay [5]: qHTS assay to identify small molecule antagonists of the estrogen receptor beta (ER-beta) signaling pathway - cell viability counter screen (AID 1259382; active = well fitted curve in the direction sought with a large enough effect in the repeat runs; an effect the other way counts as inactive or inconclusive;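 note: HEK293T cells carrying ER-beta-UAS-bla reporter stimulated with estradiol; series mostly up to about 92 µM; nearly all actives have a fitted effect of over 55% in size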). An outline of the steps: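 ER-beta-UAS-bla HEK293T cells in 2% charcoal-stripped FBS medium, treated with compound plus 1 nM 17-beta-estradiol for 16 h at 37C. Viability read by CellTiter-Glo luminescence after 30 min at room temperature in the same wells.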

The target in assay [6] is Estrogen receptor (Homo sapiens) (UniProt P03372). Kind of assay: qHTS assay to identify small molecule agonists of the estrogen receptor alpha (ER-alpha) signaling pathway in the presence of an antagonist (AID 1259383). Note: top concentration of the series differs between compounds; nearly all actives have a fitted effect of over 15% in size. The gist of the method: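 VM7Luc4E2 cells express endogenous full-length ER-alpha with an ERE-luciferase reporter and were hormone-deprived for 5 days. Compounds at 15 concentrations were added with 10.0nM ICI-182,780 for 22hr at 37C. Luminescence was read with ONE-Glo.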

Assay [7] can be described thus: qHTS assay to identify small molecule agonists or antagonists of the thyroid stimulating hormone receptor (TSHR) signaling pathway - wild type cell line counter screen (AID 1259384). The gist of the method:
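Counter screen in untransfected Hek293: compounds (15-point titration, triplicate) plus phosphodiesterase inhibitor Ro20-1724 added after 18 h plating; 30 min RT. Intracellular cAMP via competitive d2/cryptate immunoassay, 1 h incubation.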

Assay [8] in a line: qHTS assay to identify small molecule agonists of the estrogen receptor alpha (ER-alpha) signaling pathway in the presence of an antagonist - cell viability counter screen (AID 1259386; active = well fitted curve in the direction sought with a large enough effect in the repeat runs; an effect the other way counts as inactive or inconclusive;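 note: series mostly up to about 92 µM; cells exposed to compounds for 22 h at 37 °C before the viability read; nearly all actives have a fitted effect of over 30% in size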). The gist of the method: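 Cell viability in VM7Luc4E2 cells (endogenous full-length ER-alpha) measured by CellTiter-Fluor fluorescence in the same wells as the luciferase screen. Cells pre-cultured 5 days in charcoal-stripped serum, then treated 22 h with compounds at 15 concentrations plus 10.0nM ICI-182,780.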

Assay [9] has as its target Progesterone receptor (Homo sapiens) (UniProt P06401). Kind of assay: qHTS assay to identify small molecule agonists of the progesterone receptor (PR) signaling pathway (AID 1346784). Note: nearly all actives have a fitted effect of over 30% in size. An outline of the steps:
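PR-UAS-bla HEK 293T cells carrying a UAS-driven beta-lactamase reporter were seeded in medium with 2% charcoal-stripped FBS, preincubated 6 hr at 37C, then exposed to compounds in DMSO for 16 hr; agonism was read by LiveBLAzer B/G FRET fluorescence.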

A short description of assay [10]: qHTS assay to identify small molecule antagonists of the TGF-beta/Smad signaling pathway - cell viability counter screen (AID 1346824; active = well fitted curve in the direction sought with a large enough effect in the repeat runs; an effect the other way counts as inactive or inconclusive; note: nearly all actives have a fitted effect of over 50% in size). An outline of the steps: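 Cytotoxicity counter-screen run in the same wells as the beta-lactamase Smad reporter read: CellTiter-Glo luminescence after 30 min at room temperature. HEK 293T SBE-bla cells had 5 hr compound exposure at 37 C with TGF-beta1 (0.25 ng/mL stock).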

The nature of assay [11]: qHTS assay to identify small molecule agonists of the TGF-beta/Smad signaling pathway - cell viability counter screen (AID 1346829; active = well fitted curve in the direction sought with a large enough effect in the repeat runs; an effect the other way counts as inactive or inconclusive; note: top concentration of the series differs between compounds; nearly all actives have a fitted effect of over 45% in size). The gist of the method:
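Cytotoxicity counter screen: CellTiter-Glo luminescence (30 min, room temperature) measured in the SBE-bla HEK 293T reporter wells after 5 hr compound treatment at 37 C and the 2 hr substrate step.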

Assay [12] is described as follows: qHTS assay to identify small molecule agonists of the TGF-beta/Smad signaling pathway (AID 1346859; active = well fitted activation curve with a large enough effect in the signal ratio in the repeat runs, not every such curve was filed as active; the % refers to the signal ratio; note: series mostly up to about 77 µM). An outline of the steps: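 HEK 293T cells stably carrying a beta-lactamase reporter driven by the Smad binding element were seeded overnight, exposed to DMSO-dissolved compounds for 5 hr at 37 C, 5% CO2, then loaded with FRET substrate for 2 hr at room temperature.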

Assay [13] concerns the target Thyrotropin receptor (Homo sapiens) (UniProt P16473). The assay is described as follows: qHTS assay to identify small molecule antagonists of the thyroid stimulating hormone receptor (TSHR) signaling pathway (AID 1259385). Note: nearly all actives have a fitted effect of over 20% in size. An outline of the steps: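 Antagonist mode: compound-treated TSHR-expressing HEK293 cells were stimulated with 1.5 ng/mL TSH (final) in presence of Ro20-1724 for 30 min at RT. HTRF cAMP detection after 1 h; each compound tested at 15 concentrations, triplicate.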

The target of assay [14] is Progesterone receptor (Homo sapiens) (UniProt P06401). Kind of assay: qHTS assay to identify small molecule antagonists of the progesterone receptor (PR) signaling pathway (AID 1346795; active = well fitted inhibition curve with a large enough effect in the signal ratio in the repeat runs, not every such curve was filed as active; the % refers to the signal ratio). The gist of the method:
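PR-UAS-bla HEK293T cells carrying a UAS-driven beta-lactamase reporter were plated in medium with 2% charcoal-stripped FBS and rested 6 hr at 37C. Compounds were added with 1 nM R5020 (final) for 16 hr, then FRET substrate loaded 2 hr at room temperature.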

Assay [15] addresses Thyrotropin-releasing hormone receptor (Homo sapiens) (UniProt P34981). The assay is described as follows: qHTS assay to identify small molecule agonists of the thyrotropin-releasing hormone receptor (TRHR) signaling pathway (AID 1346891). Note: series mostly up to about 58 µM. The gist of the method:
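TRHR-expressing HEK293 cells were plated 18 h at 37 °C/5% CO2, loaded with calcium dye 2 h at 37 °C, then given compound in DMSO; fluorescence was read kinetically for 3 min at 1 s intervals.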

Assay [16] is described as follows: qHTS assay to identify small molecule antagonists of the progesterone receptor (PR) signaling pathway - cell viability counter screen (AID 1346798; active = well fitted curve in the direction sought with a large enough effect in the repeat runs; an effect the other way counts as inactive or inconclusive; note: series mostly up to about 92 µM; nearly all actives have a fitted effect of over 50% in size). An outline of the steps:
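PR-UAS-bla HEK293T cells in medium with 2% charcoal-stripped FBS were treated with compounds plus R5020 for 16 hr at 37C. Cell viability was then read by CellTiter-Glo luminescence after 30 min at room temperature in the same wells.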

Assay [17] can be described thus: qHTS assay to identify small molecule agonists of the progesterone receptor (PR) signaling pathway - cell viability counter screen (AID 1346799). Note: nearly all actives have a fitted effect of over 45% in size. The gist of the method: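 PR-UAS-bla HEK293T cells, 3,000 per well in medium with 2% charcoal-stripped FBS, were preincubated 6 hr at 37C, then exposed to compounds for 16 hr; viability was read as CellTiter-Glo luminescence after 30 min at room temperature.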

The target of assay [18] is Thyrotropin-releasing hormone receptor (Homo sapiens) (UniProt P34981). Kind of assay: qHTS assay to identify small molecule antagonists of the thyrotropin-releasing hormone receptor (TRHR) signaling pathway (AID 1346877; active = well fitted inhibition curve with a large enough effect in the repeat runs, not every such curve was filed as active; note: series mostly up to about 51 µM). An outline of the steps:
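TRHR-expressing HEK293 cells loaded with calcium dye for 2 h at 37 C; compounds pre-incubated 5 min at room temperature before TRH challenge at 1 nM final. Intracellular calcium fluorescence read kinetically for 3 min; 15 concentrations in triplicate.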

Assay [19] concerns the target Estrogen receptor beta (Homo sapiens) (UniProt Q92731). Kind of assay: qHTS assay to identify small molecule antagonists of the estrogen receptor beta (ER-beta) signaling pathway (AID 1259378; active = well fitted inhibition curve with a large enough effect in the signal ratio in the repeat runs, not every such curve was filed as active; the % refers to the signal ratio). The gist of the method: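 Antagonist mode: compounds added to beta-lactamase reporter HEK293T ER-beta-UAS cells stimulated with E2 (1nM final), 16 hr at 37C. LiveBLAzer B/G FRET substrate, 2 hours room temperature, fluorescence read-out.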

Unmarked numbers belong to inactive results. Inconclusive results are not listed. Activity calls are given as the source filed them. Unless noted, calls come from the whole dose curve.

Chain of Estrogen receptor (Homo sapiens) (P03372 whole entry, looked up): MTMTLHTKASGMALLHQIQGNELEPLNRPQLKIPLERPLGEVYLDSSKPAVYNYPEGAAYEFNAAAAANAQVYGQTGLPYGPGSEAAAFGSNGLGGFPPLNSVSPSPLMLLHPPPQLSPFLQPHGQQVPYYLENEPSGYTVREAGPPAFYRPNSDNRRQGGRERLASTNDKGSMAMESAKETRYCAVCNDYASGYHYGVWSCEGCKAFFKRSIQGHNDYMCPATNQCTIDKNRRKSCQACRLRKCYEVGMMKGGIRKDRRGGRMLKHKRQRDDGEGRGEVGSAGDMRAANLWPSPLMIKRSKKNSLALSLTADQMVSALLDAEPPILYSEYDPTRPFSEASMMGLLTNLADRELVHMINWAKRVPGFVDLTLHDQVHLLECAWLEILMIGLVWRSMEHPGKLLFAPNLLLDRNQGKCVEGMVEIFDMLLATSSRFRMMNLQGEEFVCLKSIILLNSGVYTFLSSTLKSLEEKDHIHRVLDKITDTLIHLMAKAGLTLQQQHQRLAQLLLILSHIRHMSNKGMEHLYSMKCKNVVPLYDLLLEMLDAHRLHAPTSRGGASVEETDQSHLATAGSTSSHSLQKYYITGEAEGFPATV
Chain of Thyrotropin receptor (Homo sapiens) (P16473 whole entry, looked up): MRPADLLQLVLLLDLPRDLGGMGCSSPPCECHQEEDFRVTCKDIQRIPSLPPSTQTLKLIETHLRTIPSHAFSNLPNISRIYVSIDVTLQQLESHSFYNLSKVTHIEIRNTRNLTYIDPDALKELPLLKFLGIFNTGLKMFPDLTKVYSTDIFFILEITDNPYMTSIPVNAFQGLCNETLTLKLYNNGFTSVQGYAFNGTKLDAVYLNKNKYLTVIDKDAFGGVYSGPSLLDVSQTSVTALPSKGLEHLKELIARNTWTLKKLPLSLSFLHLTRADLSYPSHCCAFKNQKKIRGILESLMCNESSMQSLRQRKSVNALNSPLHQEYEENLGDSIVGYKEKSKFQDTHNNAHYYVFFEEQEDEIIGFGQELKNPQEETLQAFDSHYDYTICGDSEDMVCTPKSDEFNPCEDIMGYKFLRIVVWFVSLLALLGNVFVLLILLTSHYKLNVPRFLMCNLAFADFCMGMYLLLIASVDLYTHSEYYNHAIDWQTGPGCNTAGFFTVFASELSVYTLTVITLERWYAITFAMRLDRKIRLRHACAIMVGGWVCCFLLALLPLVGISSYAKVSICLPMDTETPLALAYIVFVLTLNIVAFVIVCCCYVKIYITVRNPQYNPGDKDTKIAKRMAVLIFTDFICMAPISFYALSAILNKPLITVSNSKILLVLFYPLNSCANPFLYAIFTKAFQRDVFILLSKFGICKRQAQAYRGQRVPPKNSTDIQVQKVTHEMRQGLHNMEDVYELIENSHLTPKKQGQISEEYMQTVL
Chain of Progesterone receptor (Homo sapiens) (P06401 whole entry, looked up): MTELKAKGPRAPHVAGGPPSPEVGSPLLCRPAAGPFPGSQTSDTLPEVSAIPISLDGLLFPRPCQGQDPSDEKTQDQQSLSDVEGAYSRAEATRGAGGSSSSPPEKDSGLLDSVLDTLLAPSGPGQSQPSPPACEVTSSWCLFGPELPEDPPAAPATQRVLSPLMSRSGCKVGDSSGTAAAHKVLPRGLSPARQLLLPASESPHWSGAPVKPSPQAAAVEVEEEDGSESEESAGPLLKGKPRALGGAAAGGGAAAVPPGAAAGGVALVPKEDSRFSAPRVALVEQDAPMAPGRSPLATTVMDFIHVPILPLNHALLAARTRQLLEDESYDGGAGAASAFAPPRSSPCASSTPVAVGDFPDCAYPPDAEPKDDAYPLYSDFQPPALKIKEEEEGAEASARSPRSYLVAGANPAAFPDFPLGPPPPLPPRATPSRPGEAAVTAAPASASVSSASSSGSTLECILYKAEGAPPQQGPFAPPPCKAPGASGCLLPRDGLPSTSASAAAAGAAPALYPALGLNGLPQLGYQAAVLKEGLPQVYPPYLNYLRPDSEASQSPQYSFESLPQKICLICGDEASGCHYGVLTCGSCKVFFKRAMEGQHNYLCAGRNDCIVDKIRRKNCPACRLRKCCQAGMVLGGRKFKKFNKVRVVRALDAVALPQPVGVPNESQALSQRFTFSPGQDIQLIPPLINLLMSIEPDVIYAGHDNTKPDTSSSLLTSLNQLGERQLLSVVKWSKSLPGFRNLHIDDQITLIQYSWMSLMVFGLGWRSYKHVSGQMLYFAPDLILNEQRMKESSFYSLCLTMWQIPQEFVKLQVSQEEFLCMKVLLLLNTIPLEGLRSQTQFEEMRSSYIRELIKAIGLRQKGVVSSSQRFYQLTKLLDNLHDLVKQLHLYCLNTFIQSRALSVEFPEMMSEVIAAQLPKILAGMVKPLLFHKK
Chain of Thyrotropin-releasing hormone receptor (Homo sapiens) (P34981 whole entry, looked up): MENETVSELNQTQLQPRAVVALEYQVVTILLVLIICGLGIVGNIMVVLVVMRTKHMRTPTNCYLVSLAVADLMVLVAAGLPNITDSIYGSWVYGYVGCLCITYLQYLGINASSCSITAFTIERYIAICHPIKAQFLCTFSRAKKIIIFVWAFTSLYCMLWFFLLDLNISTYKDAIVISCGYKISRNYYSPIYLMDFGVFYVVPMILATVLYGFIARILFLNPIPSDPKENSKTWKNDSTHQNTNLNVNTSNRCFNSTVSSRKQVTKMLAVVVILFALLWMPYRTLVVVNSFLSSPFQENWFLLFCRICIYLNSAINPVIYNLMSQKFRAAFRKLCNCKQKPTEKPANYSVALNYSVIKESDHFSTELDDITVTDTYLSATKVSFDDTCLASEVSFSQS
Chain of Androgen receptor (Homo sapiens) (P10275 whole entry, looked up): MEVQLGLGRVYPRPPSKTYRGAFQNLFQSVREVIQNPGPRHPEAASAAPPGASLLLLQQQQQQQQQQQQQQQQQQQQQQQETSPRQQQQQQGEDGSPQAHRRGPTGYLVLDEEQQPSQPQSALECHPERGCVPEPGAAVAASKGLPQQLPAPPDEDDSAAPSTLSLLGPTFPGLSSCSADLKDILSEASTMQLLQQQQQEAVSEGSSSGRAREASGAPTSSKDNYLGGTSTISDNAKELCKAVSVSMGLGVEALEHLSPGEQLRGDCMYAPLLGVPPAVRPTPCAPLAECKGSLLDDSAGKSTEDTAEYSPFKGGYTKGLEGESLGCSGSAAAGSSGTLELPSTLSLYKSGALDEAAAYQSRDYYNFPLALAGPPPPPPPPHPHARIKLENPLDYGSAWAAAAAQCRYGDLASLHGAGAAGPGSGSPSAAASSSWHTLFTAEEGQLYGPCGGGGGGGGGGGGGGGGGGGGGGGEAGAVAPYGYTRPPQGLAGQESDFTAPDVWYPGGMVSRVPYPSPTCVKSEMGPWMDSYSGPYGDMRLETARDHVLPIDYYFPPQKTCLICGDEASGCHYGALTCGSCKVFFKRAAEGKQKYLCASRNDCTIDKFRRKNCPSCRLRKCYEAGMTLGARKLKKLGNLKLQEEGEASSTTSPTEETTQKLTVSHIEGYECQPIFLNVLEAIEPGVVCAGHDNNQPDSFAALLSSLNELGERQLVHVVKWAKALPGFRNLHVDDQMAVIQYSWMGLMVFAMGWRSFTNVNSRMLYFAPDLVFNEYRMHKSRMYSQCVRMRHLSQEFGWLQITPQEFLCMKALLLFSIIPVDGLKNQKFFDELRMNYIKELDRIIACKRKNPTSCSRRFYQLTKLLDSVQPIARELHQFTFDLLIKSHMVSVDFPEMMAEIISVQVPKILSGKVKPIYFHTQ
Chain of Estrogen receptor beta (Homo sapiens) (Q92731 whole entry, looked up): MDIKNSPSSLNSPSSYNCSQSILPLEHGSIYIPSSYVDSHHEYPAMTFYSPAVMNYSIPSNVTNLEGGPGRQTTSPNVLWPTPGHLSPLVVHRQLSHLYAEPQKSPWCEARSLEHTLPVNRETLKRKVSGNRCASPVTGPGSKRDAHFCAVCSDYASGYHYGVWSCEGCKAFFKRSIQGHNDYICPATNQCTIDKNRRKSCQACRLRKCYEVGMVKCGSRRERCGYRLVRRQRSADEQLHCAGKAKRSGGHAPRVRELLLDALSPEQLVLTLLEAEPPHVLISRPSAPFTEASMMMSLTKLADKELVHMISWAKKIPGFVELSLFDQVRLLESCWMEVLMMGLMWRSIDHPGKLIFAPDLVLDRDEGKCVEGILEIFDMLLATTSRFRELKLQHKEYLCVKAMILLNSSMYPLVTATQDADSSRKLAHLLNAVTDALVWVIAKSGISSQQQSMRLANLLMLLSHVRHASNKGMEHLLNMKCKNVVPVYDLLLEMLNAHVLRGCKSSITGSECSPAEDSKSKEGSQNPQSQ

Regarding `CCCOc1ccc2nc(NC(=O)OC)[nH]c2c1`, the Potency entry in assay [1], in [2], in assay [3], in [4], in [5] and in assay [6] was “inactive” throughout. Moreover, the Potency entry in [7], in [8], in assay [10] and in assay [11] was “inactive” in each case. The outcome in assay [9] and in [12] was inactive.

Take `O=C(O)Cc1sc(-c2ccccc2)nc1-c1ccc(Cl)cc1`: the Potency entry in assay [1], in assay [2], in assay [4], in [6], in assay [7] and in assay [13] was “inactive” throughout. For the same compound, the Potency entry in assay [8], in [14], in assay [10], in [11] and in [15] was “inactive” each time. Besides, the Potency in assay [3] is 21.1 µM (active). Moreover, in assay [9], the compound was called inactive.

Consider `CC(=O)O[C@H]1C[C@@H]2CC[C@@H]3[C@H](CC[C@@]4(C)[C@H]3C[C@H]([N+]3(C)CCCCC3)[C@@H]4OC(C)=O)[C@@]2(C)C[C@@H]1N1CCCCC1`, for which the Potency result in [1], in assay [2], in assay [3], in assay [5], in assay [6] and in [7] was “inactive” throughout. Further, the Potency result in assay [13], in [8], in assay [14], in assay [16], in assay [17] and in assay [11] was “inactive” in each case. Besides, in [15], the Potency entry was “inactive”. Further, the call in [9], in assay [12] and in assay [18] was inactive.

Turning to `O=C(Cl)c1c(Cl)cccc1Cl`, the Potency result in assay [1], in [2], in assay [3], in [5], in [6] and in assay [7] was “inactive” each time. The Potency entry in assay [13], in assay [8], in assay [14], in assay [16], in [17] and in assay [10] was “inactive” each time. Also, the Potency result in [11] and in assay [15] was “inactive” throughout. Also, the compound was classed as inactive in assay [9], in [12] and in assay [18].

Take `COC(Cc1ccccc1)OC`: the Potency entry in assay [1], in assay [2], in assay [3], in assay [5], in [6] and in assay [7] was “inactive” throughout. The Potency entry in [13], in [8], in assay [14], in assay [16], in [17] and in [10] was “inactive” each time. For the same compound, the Potency entry in assay [11] and in assay [15] was “inactive” in each case. Besides, the outcome in assay [9] and in [12] was inactive.

For the compound `CC(C)c1ccccc1C(C)C`, the Potency entry in [1], in assay [19], in [3], in assay [5], in assay [7] and in [13] was “inactive” throughout. Moreover, the Potency entry in [8], in assay [14], in [16], in assay [17] and in assay [11] was “inactive” throughout. Also, the compound was classed as inactive in assay [9] and in assay [12].

In the case of `CCOC(=O)C1=NN(c2ccccc2)C(=O)C1`, the Potency entry in assay [1], in assay [2], in assay [3], in assay [5], in assay [6] and in assay [7] was “inactive” in each case. Also, the Potency entry in [13], in assay [8], in assay [14], in assay [16], in assay [17] and in assay [10] was “inactive” in each case. In addition, the Potency result in assay [11] and in assay [15] was “inactive” in each case. The compound was called inactive in [9], in assay [12] and in [18].

On to `CC(C)(C)c1cc(CCC(=O)OCC(COC(=O)CCc2cc(C(C)(C)C)c(O)c(C(C)(C)C)c2)(COC(=O)CCc2cc(C(C)(C)C)c(O)c(C(C)(C)C)c2)COC(=O)CCc2cc(C(C)(C)C)c(O)c(C(C)(C)C)c2)cc(C(C)(C)C)c1O`, for which the Potency entry in [1], in assay [19], in [2], in assay [5], in assay [6] and in assay [7] was “inactive” each time. The Potency result in assay [13], in assay [8], in assay [14], in [16], in assay [17] and in assay [10] was “inactive” in each case. In addition, the Potency result in [11] and in assay [15] was “inactive” throughout. The result in assay [9], in assay [12] and in assay [18] was inactive.
